# Assay results reported in PubChem BioAssay (EPA / NIEHS).
# The source made the active and inactive calls. Rule for the calls: active = hit-call score of the fitted dose curve at least 0.9, where 1 is the maximum; inactive = score below 0.9.
# Experiment: ATG_M_19_CIS: Attagene CIS-FACTORIAL HepG2 Assay for M19 Transcription Factor (Internal Marker) (AID 2282939)
# Conditions: HepG2 Attagene CIS-FACTORIAL M19 internal marker reporter; actives raise or lower the signal
# Description: ATG_CIS is a cell-based, multiplexed-readout assay that uses HepG2, a human liver cell line, with measurements taken at 24 hours after chemical dosing in a 24-well plate.ATG_M_19_CIS is one of 52 assay component(s) measured or calculated from the ATG_CIS assay. It is designed to make measurements of mRNA induction, a form of inducible reporter, as detected with fluorescence intensity signals by Reverse transcription polymerase chain reaction (RT-PCR) and Capillary electrophoresis technology.Data from the assay component ATG_M_19_CIS was analyzed into 1 assay endpoint. This assay endpoint, ATG_M_19_CIS, was analyzed with bidirectional fitting relative to DMSO as the negative control and baseline of activity. Using a type of inducible reporter, measures of mRNA for gain or loss-of-signal activity can be used to understand the background control at the transcription factor-level as they relate to the gene . Furthermore, this assay endpoint can be referred to as a secondary readout, because this assay has produced multiple assay endpoints where this one serves a background control function. To generalize the intended target to other relatable targets, this assay endpoint is annotated to the background measurement intended target family, where the subfamily is internal marker.
# Human liver HepG2 cells are transiently transfected with multiple reporter transcription units (MRTUs) in 6-well plates using FuGene 6 reagent (Roche; 3 ml FuGene/1 mg DNA). The MRTU constructs are regulated by a cis-regulating element (promoter). […] A major difference between the CIS and TRANS system is that in CIS activities of endogenous TFs are measured, whereas the TRANS assay evaluates changes in activities of exogenous, chimeric NR-Gal4 proteins. […] At the end of 24 hour incubation, total RNA was isolated using TriZol reagent (Invitrogen). The isolated RNA is then reverse-transcribed using oligo(dT) primer and Mo-MLV reverse transcriptase (Invitrogen) with DNAse I (Ambion) treatment for 30 min. The one-tenth of the produced cDNA was amplified by PCR using Taq DNA polymerase (Invitrogen) and two reporter sequence-specific primers. The PCR products were fluorescently labeled by primer extension with 6-arboxyfluorescein (6-FAM) 5'-labeled reporter sequence-specific primer (2 min at 95 C, 20 s at 68 C and 10 min at 72 C) and these products were digested with 5U of HpaI (New England Biolabs) for 2h at 37 C. The fragments were purified using Qiaquick PCR columns (Qiagen), analyzed on an ABI 3130xL genetic analyzer (Applied Biosystems) with peak positions identified by using a set of X-rhodamine (ROX)-labeled MapMarker1000 molecular weight standards (BioVentures). The raw capillary electrophoresis data was processed using Attagraph software (Attagene).
SMILES,outcome,AC50
Clc1ccc(C(c2ccc(Cl)cc2)C(Cl)(Cl)Cl)cc1,inactive,
CC(C)(O)c1cnn2c(-c3ccc(F)c(-c4c(F)cccc4C#N)c3)cnc2n1,inactive,
Nc1ccc(Cc2ccc(N)cc2)cc1,inactive,
ClCCOCCCl,inactive,
CCCCCOC(=O)c1ccccc1C(=O)OCCCCC,inactive,
Cc1cccc(N)c1N,inactive,
c1ccc(NNc2ccccc2)cc1,inactive,
CCCCCCCCOC(=O)c1ccc(C(=O)OCCCCCCCC)c(C(=O)OCCCCCCCC)c1,inactive,
Oc1ccccc1Cl,inactive,
CN(C)C(=O)Nc1ccc(Cl)cc1,inactive,
CO[C@@H]1[C@H](OC(=O)NC(=O)CCl)CC[C@]2(CO2)[C@H]1[C@@]1(C)O[C@@H]1CC=C(C)C,inactive,
Oc1ccc2ccc3cccc4ccc1c2c34,inactive,
[As]#[In],inactive,
c1ccc2c(c1)oc1ccccc12,inactive,
CCNS(=O)(=O)C(F)(F)C(F)(F)C(F)(F)C(F)(F)C(F)(F)C(F)(F)C(F)(F)C(F)(F)F,inactive,
O=Cc1ccco1,inactive,
Cn1cc(-c2ccccc2)c(=O)c(-c2cccc(C(F)(F)F)c2)c1,inactive,
CC(C)(C)C(O)(CCc1ccc(Cl)cc1)Cn1cncn1 (stereo not given),inactive,
O=C(O)C1C2CCC(O2)C1C(=O)O (stereo not given),inactive,
O=C(N[C@H](c1ccccc1)[C@@H]1CN2CCC1CC2)c1c(Cl)ccc(C(F)(F)F)c1Cl,inactive,

SMILES,outcome,AC50
CCOc1cccc(C2(N3CCN(c4ccccc4)CC3)CCC(C)CC2)c1 (stereo not given),inactive,
Cc1cc(N=Nc2ccccc2C)ccc1N,inactive,
O=C(Oc1ccc(Br)cc1)N1CCN2CCC1CC2,inactive,
c1ccc(N=Nc2ccccc2)cc1,inactive,
C[C@]12C=CC3=C4CCC(=O)C=C4CC[C@H]3[C@@H]1CC[C@@H]2O,inactive,
CN(C)c1ccccc1,inactive,
ClC1=C(Cl)[C@]2(Cl)[C@H]3[C@H]([C@@H]4C=C[C@H]3C4)[C@@]1(Cl)C2(Cl)Cl,inactive,
CNC(=O)Oc1cccc2c1OC(C)(C)C2,inactive,
Cc1ccc(N)c(N)c1,inactive,
COc1cc(C=O)cc2c1[C@H](COC(N)=O)[C@]1(OC(C)=O)ON2C[C@H]2[C@@H]1N2C(C)=O,,33.4 µM (active)
CC(C)COC(=O)c1ccccc1C(=O)OCC(C)C,inactive,
Nc1ccc([N+](=O)[O-])cc1,inactive,
Clc1ccc(C(c2ccc(Cl)cc2)C(Cl)Cl)cc1,inactive,
[Cl-].[Cl-].[Hg+2],inactive,
CCC(C)c1ccc(O)cc1 (stereo not given),inactive,
C=CCc1ccc2c(c1)OCO2,inactive,
CCCCCCCCn1sccc1=O,inactive,
Nc1cc(Cl)cc(C(=O)O)c1Cl,inactive,
ClC1=C(Cl)C2(Cl)C3C(Cl)C=CC3C1(Cl)C2(Cl)Cl (stereo not given),inactive,
Cc1ccc([N+](=O)[O-])cc1,inactive,
